This is a sample that favours compounds with a hit; in the whole collection about 10% have one here.
12-hLO inh: 12-hLO (ALOX12) enzyme inhibition; purified 12-hLO, xylenol orange hydroperoxide absorbance; Potency, µM (titrated, usually from 57.1 µM), without a hit: at the top dose activity change, negative = inhibition, most hits filed as inhibitors; 150,000 compounds, 0.12% hits; active means well fitted inhibition curve with a large enough effect; inconclusive means small, poorly fitted or top-dose-only effect; further: potency means the concentration at half of the fitted maximal effect; nearly all actives have a fitted effect of over 55% in size
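Hydroperoxide formation by human 12-lipoxygenase from 40 uM arachidonic acid was followed colorimetrically via ferric-xylenol orange complex, using the 573/405 nm absorbance ratio. Enzyme concentration was 150 nM, with 30 min reaction at room temperature.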
HPGD inh: inhibitors of human 15-hydroxyprostaglandin dehydrogenase (HPGD). P15428. purified HPGD, NADH fluorescence kinetic, PGE2 substrate. Potency, µM, for inactives: at the top dose activity change, negative = inhibition, actives largely listed as inhibitors. 150,000 compounds, 4.3% hits; further: potency means the concentration at half of the fitted maximal effect
Target sequence (P15428 whole entry, looked up): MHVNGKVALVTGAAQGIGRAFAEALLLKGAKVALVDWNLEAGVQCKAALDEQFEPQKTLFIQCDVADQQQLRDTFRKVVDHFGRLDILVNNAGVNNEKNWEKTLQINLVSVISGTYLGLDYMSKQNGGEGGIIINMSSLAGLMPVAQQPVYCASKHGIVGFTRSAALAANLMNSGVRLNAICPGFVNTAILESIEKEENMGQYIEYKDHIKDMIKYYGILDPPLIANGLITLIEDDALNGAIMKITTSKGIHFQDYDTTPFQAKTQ
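20 nM HPGD preincubated 15 min at room temperature with compound in 50 mM Tris-HCl pH 8, 0.01% Tween 20. Started with 1 mM NAD+ and 30 uM prostaglandin E2; NADH fluorescence (360/450 nm) read 5 times over 30-s intervals, last minus first.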
PNC assembly inh: blocks assembly of the perinucleolar compartment; PC3M PTB-GFP, PNC prevalence imaging, 16 h; stronger effect = lower value; activity change (PNC), negative = inhibition, % at 10 µM; 140,000 compounds, 3.1% hits;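 active means readout at or below -70, meaning at least 70% loss of cells showing the perinucleolar compartment, a nuclear body marking cancer cells; inconclusive means readout between -30 and a set limit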;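 further: plate controls were DMSO wells for no effect and camptothecin positive control wells for full effect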
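Read-out is percentage of cells bearing a perinucleolar compartment, from automated 20x imaging of fixed, Hoechst-stained PC3M PTB-GFP cells. Cells were seeded 4 h, then exposed 16 h to compound (23 nl of library stock) in duplicate plates.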
LMNA splice mod: LMNA splicing modulation. HeLa LMNA splicing GFP/RFP minigene ratio, 48 h. Potency, µM (top dose mostly 46.1 µM), for the others: at the top dose ratio change, negative = inhibition, hits mostly inhibitors. 200,000 compounds, 0.01% hits; active means well fitted inhibition curve with a large enough effect in the signal ratio, with a control signal flat, not every such curve was filed as active; inconclusive means small, poorly fitted or top-dose-only effect, or effect the other way, or a change in a side signal; the % refers to the signal ratio; further: potency means the concentration at half of the fitted maximal effect
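S3 HeLa cells stably expressing lamin A-EGFP splicing minigene plus DsRed2, 600 cells/well, 48 h compound exposure at 37C. Laser-scanning cytometry; analysed as GFP (500-530 nm)/RFP (575-640 nm) total intensity ratio; 0.5% DMSO vehicle.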
ALDH1A1 inh: inhibitors of human aldehyde dehydrogenase 1A1 | P00352 | Purified ALDH1A1, NADH fluorescence, propionaldehyde substrate | Potency, µM (titrated, usually from 75.3 µM), inactives show at the highest dose activity, negative = inhibition, hits mostly inhibitors | 220,000 compounds, 7.3% hits | AID 1030;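 further: potency means the concentration at half of the fitted maximal effect; plate controls were no enzyme wells and a reference inhibitor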
Active calls of the source: *; [ ] = remark or other dose. Unless noted, the call rests on the fitted dose curve; in most records, active means well fitted inhibition curve with a large enough effect (not every such curve was filed as active); inconclusive means small, poorly fitted or top-dose-only effect, or another doubt; inactive means no such curve, though single readings can be large or run the other way. Unless noted, on the % scale 0 is the no-effect control and ±100 the full control effect.

Results for C=CCn1c(SCCCc2ccccc2)nc2c1c(=O)[nH]c(=O)n2C ?
12-hLO inh: -4%; HPGD inh: inconclusive; PNC assembly inh: -11; LMNA splice mod: inconclusive; ALDH1A1 inh: inconclusive

What do the screens show for `O=S(=O)(Nc1ccc(S(=O)(=O)Nc2ccccc2)cc1)c1ccccc1`?
12-hLO inh: 6%; HPGD inh: -4%; PNC assembly inh: 24; LMNA splice mod: 3%; ALDH1A1 inh: inconclusive

How did CCc1cc(=O)oc2cc(C)c(CN3CCCC(C)C3)c(O)c12 (configuration not stated) do in these assays?
12-hLO inh: inconclusive; HPGD inh: -8%; PNC assembly inh: 30; LMNA splice mod: inconclusive; ALDH1A1 inh: inconclusive

How did O=C(O)c1ccc(C(=O)Nc2cccc3ccccc23)c(C(=O)O)c1 do in these assays?
12-hLO inh: 1%[11.4 µM]; HPGD inh: -25%; ALDH1A1 inh: -19%[13.5 µM]

What do the screens show for `Nc1ccccc1CCCC(=O)O`?
12-hLO inh: 1%[11.4 µM]; HPGD inh: -6%; ALDH1A1 inh: 9%[13.5 µM]

What do the screens show for `CCN(CC)S(=O)(=O)c1ccc(N2CCCC2)c(NS(=O)(=O)c2ccc(F)cc2)c1`?
12-hLO inh: -4%; HPGD inh: -27%; PNC assembly inh: inconclusive; LMNA splice mod: 20%; ALDH1A1 inh: 0.63µM*

Results for COc1cc(C)ccc1OCCOc1c(Cl)cc(Cl)cc1Cl ?
12-hLO inh: -9%; PNC assembly inh: inconclusive; LMNA splice mod: 2%; ALDH1A1 inh: 6%

What do the screens show for `Cn1c(=O)c2c(nc(N3CCC(C(N)=O)CC3)n2CCSc2nc3ccccc3s2)n(C)c1=O`?
12-hLO inh: -3%; HPGD inh: -2%; PNC assembly inh: 6; LMNA splice mod: 9%; ALDH1A1 inh: 2%

What do the screens show for `Cc1nn(-c2cccc(Cl)c2)c2c1C(c1ccncc1)C(C#N)=C(N)O2` (configuration not stated)?
12-hLO inh: -14%; HPGD inh: -12%; PNC assembly inh: 59; LMNA splice mod: inconclusive; ALDH1A1 inh: 10µM*

How did CCOc1ccc(-c2nnc3sc(COc4ccccc4)nn23)cc1 do in these assays?
12-hLO inh: 1%; HPGD inh: -5%; PNC assembly inh: -12; LMNA splice mod: -5%; ALDH1A1 inh: 6%

What do the screens show for `O=[N+]([O-])c1cccc(/C=N\NC2=CS(=O)(=O)C=C2)c1`?
12-hLO inh: 2%[11.4 µM]; HPGD inh: -9%; ALDH1A1 inh: -2%[13.5 µM]

How did O=C(c1ccc(N2CCCCC2)c([N+](=O)[O-])c1)N1CCOCC1 do in these assays?
12-hLO inh: 4%; HPGD inh: -15%; PNC assembly inh: 87; LMNA splice mod: 3%; ALDH1A1 inh: 1%

How did COC(=O)NNC(=O)CCCOc1ccc(Cl)cc1Cl do in these assays?
12-hLO inh: -1%; HPGD inh: -18%; PNC assembly inh: -29; LMNA splice mod: 8%; ALDH1A1 inh: 2%

Results for CCOCCn1c(=O)c2c(nc3n2CCN3c2ccc(C)c(C)c2)n(C)c1=O ?
LMNA splice mod: 26%[46 µM]

What do the screens show for `O=C(O)Cn1cc(C(=S)N2CCCCC2)c2ccccc21`?
ALDH1A1 inh: 10µM*

What do the screens show for `Cc1cc(C(=O)COc2ccccc2[N+](=O)[O-])c(C)n1C1CC1`?
ALDH1A1 inh: 32µM*

What do the screens show for `CCOC(=O)c1c(-c2ccco2)csc1N`?
12-hLO inh: -20%; HPGD inh: -28%; PNC assembly inh: 2; LMNA splice mod: 7%; ALDH1A1 inh: 20µM*

How did O=C(CCc1nc(-c2ccccc2F)no1)NC1CCCCCC1 do in these assays?
12-hLO inh: 2%; HPGD inh: 28µM*; PNC assembly inh: inconclusive; LMNA splice mod: inconclusive; ALDH1A1 inh: -11%

How did O=C(N/N=C/c1ccncc1)c1cccc(NC(=O)c2ccccc2Cl)c1 do in these assays?
12-hLO inh: -2%; HPGD inh: -16%; PNC assembly inh: 19; LMNA splice mod: -7%; ALDH1A1 inh: 13µM*

Results for NC(=S)N=Nc1c(O)n(Cc2ccccc2)c2ccccc12 ?
12-hLO inh: 1%; HPGD inh: -8%; PNC assembly inh: -100*; LMNA splice mod: -14%; ALDH1A1 inh: 2.5µM*

Results for COc1ccc(CC(=O)NCc2nc3cccnc3n2Cc2ccc(C)cc2)cc1OC ?
LMNA splice mod: -3%[46 µM]

What do the screens show for `Cc1ccc(Cn2c(O)c(N=NC(=S)Nc3ccccc3F)c3ccccc32)cc1`?
ALDH1A1 inh: 11µM*

How did COc1ccc(C(=O)N2CCC3(CCCN(c4ccccc4)C3)CC2)cc1 do in these assays?
12-hLO inh: -11%; HPGD inh: -7%; ALDH1A1 inh: inconclusive

How did COc1cccc(CNc2ccc3nc(-c4ccc(N)cc4)c(OC)n3n2)c1 do in these assays?
12-hLO inh: -2%; HPGD inh: -16%; ALDH1A1 inh: -9%

Results for O=C(c1ccco1)n1nc(-c2ccccc2)nc1SCc1ccccc1 ?
12-hLO inh: 4%; HPGD inh: 18µM*; PNC assembly inh: -10; LMNA splice mod: -4%; ALDH1A1 inh: 1%

Results for O=C(Oc1ccccc1)N1CCC2(CCCN(c3ccccc3)C2)CC1 ?
12-hLO inh: 0%; HPGD inh: -9%; ALDH1A1 inh: 1%

How did CC1CCc2c(sc(NC(=O)C3CCCO3)c2C#N)C1 (configuration not stated) do in these assays?
LMNA splice mod: -4%[46 µM]; ALDH1A1 inh: inconclusive

Results for COc1cccc(CNC(=O)C2CCCN(S(=O)(=O)c3ccc4c(ccn4C)c3)C2)c1OC (configuration not stated) ?
LMNA splice mod: 8%[46 µM]

What do the screens show for `COc1ccc(Cl)cc1-n1c(C)cc(C=O)c1C`?
12-hLO inh: 2%; HPGD inh: 14µM*; PNC assembly inh: -11; LMNA splice mod: 3%; ALDH1A1 inh: 13µM*

Results for [ClH+][Cu][ClH+].[Cu].[OH2+]c1ccc2ccccc2c1CN1CCCCC1.[OH2+]c1ccc2ccccc2c1CN1CCCCC1 ?
HPGD inh: -13%; ALDH1A1 inh: 1.8µM*

How did O=C(Cc1ccccc1)Nc1cccc(N2C(=O)C=CC2=O)c1 do in these assays?
12-hLO inh: -12%; HPGD inh: 3.5µM*; PNC assembly inh: inconclusive; LMNA splice mod: inconclusive; ALDH1A1 inh: 0.71µM*

What do the screens show for `COc1ccc(/C=C2/N=C(SC)NC2=O)cc1OC`?
ALDH1A1 inh: -10%

How did O=C(O)CCCCCN1C(=O)/C(=C/c2ccncc2)SC1=S do in these assays?
12-hLO inh: 0%; HPGD inh: -17%; PNC assembly inh: inconclusive; LMNA splice mod: -18%; ALDH1A1 inh: -15%

Results for C/C=C(\CS(=O)(=O)c1ccccc1)S(=O)(=O)c1ccccc1 ?
12-hLO inh: -3%; HPGD inh: -12%; PNC assembly inh: -4; LMNA splice mod: -26%; ALDH1A1 inh: 8.9µM*
